This is a sample that favours compounds with a hit; in the whole collection about 6.9% have one here.
Giardia kill = Giardia lamblia killing. 340,000 compounds, 0.15% hits. activity change, % at 7.66 µM, hits read low. Giardia lamblia trophozoite viability. AID 540267; in the data active = activity change below about -80%; inconclusive = between about -30% and that limit;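 note: parasites exposed to compound for two days anaerobically before the ATP read; % is set by controls: 0 for no effect and ±100 for the full control effect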
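Luminescent ATP signal served as the viability read-out, measured 15-30 min after adding ATP detection reagent to trophozoites that had been incubated with compounds for 48 hrs at 37 deg C anaerobically at 100 cells/well.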
Vif-APOBEC3G blk = blocks the Vif interaction with human APOBEC3G; HeLa A3G-eYFP + Vif (tagged APOBEC3G with the HIV-1 protein that degrades it), YFP fluorescence, overnight; Potency, µM (series often up to 46.1 µM), for the others: at the top dose activity, negative = active, usual class: inhibitors; Q9HC16; 410,000 compounds, 0.076% hits; note: potency is the fitted concentration of half-maximal effect; % is set by controls: 0 for no effect and ±100 for the full control effect; nearly all actives have a fitted effect of over 60% in size
Target sequence (Q9HC16 whole entry, looked up): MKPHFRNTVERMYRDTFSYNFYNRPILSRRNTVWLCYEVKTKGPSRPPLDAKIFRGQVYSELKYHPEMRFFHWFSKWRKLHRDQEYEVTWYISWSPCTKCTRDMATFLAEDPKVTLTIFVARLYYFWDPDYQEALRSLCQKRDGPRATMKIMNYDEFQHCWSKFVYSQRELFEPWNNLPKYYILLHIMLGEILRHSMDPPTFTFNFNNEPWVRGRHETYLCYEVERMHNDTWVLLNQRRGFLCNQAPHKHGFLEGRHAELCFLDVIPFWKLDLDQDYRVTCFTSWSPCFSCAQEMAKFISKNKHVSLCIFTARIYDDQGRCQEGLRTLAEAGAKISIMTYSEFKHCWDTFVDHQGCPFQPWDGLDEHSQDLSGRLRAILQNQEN
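HeLa cells stably expressing Vif and C-terminally eYFP-tagged A3G, seeded overnight at 37 deg C, then exposed to compound by pintool overnight at 37 deg C. Rise in yellow fluorescence (Ex 488/Em 500-530, Acumen) marks blocked Vif-driven A3G degradation.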
IL1B secr inh = inflammasome signaling inhibition, IL-1 beta readout; THP-1 LPS/ATP IL-1B secretion, AlphaLISA, 16 h; hits give low values; activity change, % at 57.5 µM; 360,000 compounds, 4.7% hits; in the data active = activity change below about -50%; inconclusive = mostly about -30% to -49%; note: % is set by controls: 0 for no effect and ±100 for the full control effect
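Secreted IL-1B measured by AlphaLISA bead assay after 16 h compound exposure of THP-1 cells; compounds (final up to 57.5 uM) added 1 h before LPS (250 ng/mL) and ATP (1.25 mM) stimulation; lower signal means less secretion.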
MCF10A rerep = DNA re-replication induction in MCF 10a cells. 350,000 compounds, 2.9% hits. MCF 10A DNA re-replication, Hoechst nuclear intensity, 48 h. Potency, µM (series often up to 46.1 µM), without a hit: top-dose activity, positive = re-replication, usual class: activators; note: potency is the fitted concentration of half-maximal effect; % of control where 0% means no effect; nearly all actives have a fitted effect of over 50% in size
Vif-A3F inh = blocks the Vif interaction with APOBEC3F | HeLa A3F-eYFP + Vif (tagged APOBEC3F with the HIV-1 protein that degrades it), YFP fluorescence increase | Potency, µM (doses to about 46.1 µM), for the others: at the top dose activity, negative = active | 390,000 compounds, 0.2% hits; note: potency is the fitted concentration of half-maximal effect; % of control where 0% means no effect; nearly all actives have a fitted effect of over 65% in size
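HeLa cells stably expressing Vif plus C-terminally eYFP-tagged A3F were seeded, incubated overnight at 37 deg C, dosed with compound, incubated overnight again at 37 deg C. Yellow fluorescence (Ex 488/Em 500-530) reported blocked Vif-mediated A3F-eYFP degradation.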
SW480 rereplic = induces DNA re-replication in SW480 colon adenocarcinoma cells; SW480 DNA re-replication, Hoechst DNA content imaging, 48 h; Potency, µM (highest dose often 46.1 µM), inactives show at the top dose re-replication activation, hits mostly activators; 340,000 compounds, 1.8% hits; AID 624297; note: potency is the fitted concentration of half-maximal effect; % of control where 0% means no effect; nearly all actives have a fitted effect of over 55% in size
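Compounds, transferred as 23 nL by pin tool, were incubated with cells for 48 hr; DNA content per nucleus was then quantified by Hoechst staining and fluorescence plate imaging.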
The depositor's hits bear a star; ? = inconclusive; / = not tested or not shown; ! = repeats disagree; [ ] = dose if it differs, or a comment. Unless noted, calls come from the whole dose curve; as a rule, active = well fitted curve in the direction sought with a large enough effect; inconclusive = small, poorly fitted or top-dose-only effect, or another doubt; inactive = no such curve, though single readings can be large; an effect the other way counts as inactive or inconclusive.

SMILES | Giardia kill | Vif-APOBEC3G blk | IL1B secr inh | MCF10A rerep | Vif-A3F inh | SW480 rereplic
CCCN1CCN(CCCNC(=O)c2cnn(-c3ccc(F)cc3)c2-n2cccc2)CC1 | / | 0% | / | / | 4% | /
COc1ccc(CNC(=O)Nc2nc(C(N)Cc3ccc(F)cc3)cs2)cc1 (centres undefined) | / | -11% | ? | / | / | /
CCc1ccc(C2CC(=O)N3CN(c4ccccc4)CSC3=C2C#N)cc1 (centres undefined) | -16 | -10% | -14 | 0% | -1% | 1%
CCN(CC)CCOc1ccc2nc(N(C)C)sc2c1 | -5 | 2% | 21 | 9% | / | -5%
O=C(NNC(=O)c1ccccc1Cl)c1cccs1 | -1 | 7% | -8 | -3% | 3% | 1%
Cc1cccc2c(C(=O)N3CCN(c4ccccn4)CC3)cc(-c3cccc(Br)c3)nc12 | -6 | 0% | -12 | -6% | 3% | 16µM*
C=CCn1c(SCc2nc3sc4c(c3c(=O)[nH]2)CCCC4)nc2ccccc2c1=O | -1 | -5% | 16 | 10µM* | ? | -1%
Cc1cccc(C(=O)NNC(=S)NC(=O)c2ccccc2)c1 | -25 | -3% | ? | 4% | -1% | -1%
O=[N+]([O-])c1ccc(Sc2ccccn2)nc1 | 8 | 0% | 9 | -2% | -5% | -5%
O=C(NCc1cccc(F)c1)c1cccc(NC(=O)c2nsc3ccccc23)c1 | / | -12% | / | / | -7% | /
CCCCn1nc(NC(=O)c2cccs2)c2cc3ccccc3nc21 | 2 | 1% | -94* | ? | -1% | ?
C[C@@]12C(=O)Nc3ccc(F)cc3C(=O)N1[C@H]1c3cc(Cl)ccc3OC[C@@H]1[C@@H]2c1ccccc1 | -21 | -28% | ? | 18µM* | 0% | 21µM*
CCc1ccc(OCC(=O)N(Cc2ccco2)Cc2ccco2)cc1 | / | 1% | / | / | -2% | /
O=C(COc1ccc(Cl)cc1Cl)N1CCCN(C(=O)COc2ccc(Cl)cc2Cl)CC1 | 11 | -8% | -76* | ? | -1% | ?
O=[N+]([O-])c1cccnc1S(=O)(=O)c1ccccc1 | -1 | -18% | -97* | 2.9µM* | 6% | 9.2µM*
Cc1ccccc1-c1nc(CNC(=O)NC2CCCCC2)c(C)o1 | / | -4% | / | / | 2% | /
COc1ccc(C(=O)/C=C/c2ccc(OCc3ccccc3)cc2)cc1CSCC(=O)O | 19 | -27% | -28 | 23µM* | 1% | ?
CCCCNc1c(-c2ccc(SC(C)CC)cc2)nc2ccc(Cl)cn12 (centres undefined) | / | / | 0 | / | / | /
COc1ccc2cc(C(=O)NCc3ccc4c(c3)CCN4C(=O)c3ccc(F)cc3)[nH]c2c1 | / | -15% | / | / | 3% | /
Fc1ccc(C2c3cccn3CCN2C(=S)Nc2cccc(Br)c2)cc1 (centres undefined) | -4 | -3% | -16 | 23µM* | 12% | -1%
CNCc1ccccc1Sc1cc(O)ccc1O | 7 | 3% | -100* | -6% | 8% | 4%
CC(C)OP(=O)(OC(C)C)C(Nc1ccc([N+](=O)[O-])cc1)c1cccc([N+](=O)[O-])c1 (centres undefined) | -3 | 0% | -6 | -4% | 4% | -10%
CCC(C)n1c(=N)c(C(=O)NC2CCCC2)cc2c(=O)n3ccccc3nc21 (centres undefined) | / | 2% | / | / | 6% | /
Cc1ccc2nc(NC(=O)c3cccc(-c4cc5ccccc5oc4=O)c3)sc2c1 | -3 | -11% | 31 | 17% | -11% | -2%
O=C(C1=C[C@@H](c2csc3ccccc23)C[C@@H](OCc2ccc(CO)cc2)O1)N1CCN(Cc2ccc3c(c2)OCO3)CC1 | -3 | -12% | ? | ? | -3% | ?
SMILES | Giardia kill | Vif-APOBEC3G blk | IL1B secr inh | MCF10A rerep | Vif-A3F inh | SW480 rereplic
C=CC[C@]12CC=CC(=O)[C@@]1(O)O[C@H](c1ccc(OC)c(OC)c1)[C@H]2C | -12 | -21% | -115* | 6.5µM* | 3% | ?
CN(C)CCCN(C(=O)c1ccc(S(=O)(=O)N2CCCC2)cc1)c1nc2ccc(Br)cc2s1 | 6 | -12% | -52* | 1% | 1% | 8%
COc1ccc(-n2cc(CNCCc3cscn3)c(-c3ccccc3Cl)n2)cc1 | 38 | 0% | -63* | 7% | 3% | 25%
C/C(=N\Nc1nc2ccccc2[nH]1)c1ccc(N2CCOCC2)cc1 | ? | 4% | -96* | ? | ? | 1%
Cc1ccc(NC(=O)/C=C/c2ccccc2)c(Br)c1 | / | 2% | / | / | 0% | /
Cc1cc(/C=C(\C#N)C(=O)NC2CCCCCC2)c(C)n1C | -7 | -2% | -53* | 6% | -6% | 4%
CC(=O)N1c2ccc(C)cc2Sc2c1ccc1ccccc21 | -18 | -26% | 17 | 21µM* | 4% | ?
O=C(O)c1ccc2oc(=O)c(S(=O)(=O)c3ccc(F)cc3)cc2c1 | 7 | -2% | -1 | 6% | 7% | 9%
Cc1cccc(NC(=S)N/N=C/c2c[nH]c3ccccc23)c1 | -13 | ? | -23 | 1.8µM* | -2% | 12µM*
Oc1ccc(C2=NN(c3ccccc3)C(c3ccc(F)cc3)C2)cc1 (centres undefined) | 7 | -24% | -98* | 5.8µM* | 21% | 23µM*
O=C(CN1CCN(c2ccccc2O)CC1)Nc1ccc2c(c1)OCCCO2 | -6 | -10% | -50* | 2% | -1% | -7%
Cc1cc(C)cc(OCc2nc3ncc(Br)cc3[nH]2)c1 | 10 | -22% | 41 | ? | -16% | 5.2µM*
Cc1ccc(-n2c(SCC(=O)NCc3ccccc3)nc3n[nH]c(C)c3c2=N)cc1Cl | / | 2% | / | / | -9% | /
O=C(C1=C[C@@H](c2coc3ccccc3c2=O)C[C@@H](OCc2ccc(CO)cc2)O1)N1CCCCCCC1 | -1 | -1% | -19 | 1.3µM* | 4% | 5%[9.22 µM]
COc1ccc(NC(=S)N(CCc2c(C)[nH]c3ccc(C)cc23)Cc2ccco2)cc1 | -26 | -5% | -28 | -1% | 4% | ?
Clc1ccc(C(c2nnnn2C2CCCC2)N2CCN(c3nc4ccccc4s3)CC2)cc1 (centres undefined) | 17 | 2% | -5 | -4% | 2% | -5%
CCn1cc(CN2CCCC(C(=O)c3ccc(-c4ccccc4)c(F)c3)C2)cn1 (centres undefined) | -4 | 0% | -81* | 33% | -27% | ?
OCCN1CCN(CC(O)COc2ccc(Cl)cc2)CC1 (centres undefined) | -3 | 1% | -9 | ? | -8% | 3%
O=C(CSc1nnc(-c2ccccc2)c(-c2ccccc2)n1)Nc1ccccc1Cl | / | 3% | / | / | -6% | /
CCc1cccc(CC)c1N(COC)C(=O)Cn1c(C)nc2ccccc21 | / | 13% | / | / | 0% | /

From PubChem
